Test results as given in the supplement of paper PMC11732987, “Enantioselective OTUD7B fragment discovery through chemoproteomics screening and high-throughput optimisation” (Communications Chemistry, 2025).

How the values were obtained:
Experiment in all cases: log2 ratio of Biotin-Ahx-Ub-VS probe labelling (fragment/DMSO); higher = less target engagement (more negative = stronger competition), active = hit call of the paper (q ≤ 0.05, log2 ratio ≤ -1)
Conditions in all cases: compound concentration: 200 uM; treatment time: 3 h
USP42 = target: T1, USP42 (UniProt Q9H9J4)
T1 sequence (whole entry): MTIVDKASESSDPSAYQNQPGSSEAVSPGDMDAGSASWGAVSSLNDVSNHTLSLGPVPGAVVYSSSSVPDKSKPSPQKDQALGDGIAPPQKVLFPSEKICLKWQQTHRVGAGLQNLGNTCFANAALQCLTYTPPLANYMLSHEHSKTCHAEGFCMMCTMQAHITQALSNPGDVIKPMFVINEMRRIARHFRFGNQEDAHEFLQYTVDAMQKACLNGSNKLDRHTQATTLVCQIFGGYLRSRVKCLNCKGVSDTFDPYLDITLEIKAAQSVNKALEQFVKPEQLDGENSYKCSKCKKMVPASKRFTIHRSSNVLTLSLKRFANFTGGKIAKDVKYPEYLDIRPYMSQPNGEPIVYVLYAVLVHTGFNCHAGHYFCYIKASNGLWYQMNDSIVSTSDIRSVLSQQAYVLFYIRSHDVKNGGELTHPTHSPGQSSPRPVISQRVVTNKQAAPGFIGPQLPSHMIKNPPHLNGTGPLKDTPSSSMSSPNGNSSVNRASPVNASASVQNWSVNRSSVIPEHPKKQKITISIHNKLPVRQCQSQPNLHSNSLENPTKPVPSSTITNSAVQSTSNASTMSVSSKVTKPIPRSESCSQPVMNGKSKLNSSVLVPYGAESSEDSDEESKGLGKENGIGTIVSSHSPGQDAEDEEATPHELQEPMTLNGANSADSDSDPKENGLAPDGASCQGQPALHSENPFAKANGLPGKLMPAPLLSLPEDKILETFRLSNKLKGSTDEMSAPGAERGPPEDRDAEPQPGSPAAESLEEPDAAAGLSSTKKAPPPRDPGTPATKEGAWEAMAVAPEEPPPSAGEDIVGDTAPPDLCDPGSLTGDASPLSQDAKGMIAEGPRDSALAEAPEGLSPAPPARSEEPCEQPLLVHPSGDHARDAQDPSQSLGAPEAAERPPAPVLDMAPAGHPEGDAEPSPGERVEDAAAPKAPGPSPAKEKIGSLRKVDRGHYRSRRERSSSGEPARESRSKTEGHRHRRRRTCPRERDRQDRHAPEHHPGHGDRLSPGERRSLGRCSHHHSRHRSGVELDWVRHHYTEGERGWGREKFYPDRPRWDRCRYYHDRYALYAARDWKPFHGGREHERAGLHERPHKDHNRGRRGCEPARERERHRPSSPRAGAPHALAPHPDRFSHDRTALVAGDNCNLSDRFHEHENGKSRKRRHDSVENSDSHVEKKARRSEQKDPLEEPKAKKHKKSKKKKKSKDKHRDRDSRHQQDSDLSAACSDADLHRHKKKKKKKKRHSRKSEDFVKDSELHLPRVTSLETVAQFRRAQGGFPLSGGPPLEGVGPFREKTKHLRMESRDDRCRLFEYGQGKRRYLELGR
Summary of the method: (§1)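 HEK293T lysate, 495 µg per sample in Tris/CHAPS/IGEPAL buffer with protease inhibitors, was treated in triplicate with fragment at 200 µM or vehicle for 3 h and then with Biotin-Ahx-Ub-VS at 0.5 µM final for 1 h. Labelled DUBs were NeutrAvidin-enriched, digested with LysC and trypsin, and run by diaPASEF LC-MS/MS. Spectronaut label-free quantities were global-median-normalised, and values are average log2 fragment/vehicle ratios by unpaired t-test on proteins with ≥2 unique peptides.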

USP46 = USP46 (UniProt P62068)
Summary of the method: as §1

USP47 = target: T2, USP47 (UniProt Q96K76)
T2 sequence (whole entry): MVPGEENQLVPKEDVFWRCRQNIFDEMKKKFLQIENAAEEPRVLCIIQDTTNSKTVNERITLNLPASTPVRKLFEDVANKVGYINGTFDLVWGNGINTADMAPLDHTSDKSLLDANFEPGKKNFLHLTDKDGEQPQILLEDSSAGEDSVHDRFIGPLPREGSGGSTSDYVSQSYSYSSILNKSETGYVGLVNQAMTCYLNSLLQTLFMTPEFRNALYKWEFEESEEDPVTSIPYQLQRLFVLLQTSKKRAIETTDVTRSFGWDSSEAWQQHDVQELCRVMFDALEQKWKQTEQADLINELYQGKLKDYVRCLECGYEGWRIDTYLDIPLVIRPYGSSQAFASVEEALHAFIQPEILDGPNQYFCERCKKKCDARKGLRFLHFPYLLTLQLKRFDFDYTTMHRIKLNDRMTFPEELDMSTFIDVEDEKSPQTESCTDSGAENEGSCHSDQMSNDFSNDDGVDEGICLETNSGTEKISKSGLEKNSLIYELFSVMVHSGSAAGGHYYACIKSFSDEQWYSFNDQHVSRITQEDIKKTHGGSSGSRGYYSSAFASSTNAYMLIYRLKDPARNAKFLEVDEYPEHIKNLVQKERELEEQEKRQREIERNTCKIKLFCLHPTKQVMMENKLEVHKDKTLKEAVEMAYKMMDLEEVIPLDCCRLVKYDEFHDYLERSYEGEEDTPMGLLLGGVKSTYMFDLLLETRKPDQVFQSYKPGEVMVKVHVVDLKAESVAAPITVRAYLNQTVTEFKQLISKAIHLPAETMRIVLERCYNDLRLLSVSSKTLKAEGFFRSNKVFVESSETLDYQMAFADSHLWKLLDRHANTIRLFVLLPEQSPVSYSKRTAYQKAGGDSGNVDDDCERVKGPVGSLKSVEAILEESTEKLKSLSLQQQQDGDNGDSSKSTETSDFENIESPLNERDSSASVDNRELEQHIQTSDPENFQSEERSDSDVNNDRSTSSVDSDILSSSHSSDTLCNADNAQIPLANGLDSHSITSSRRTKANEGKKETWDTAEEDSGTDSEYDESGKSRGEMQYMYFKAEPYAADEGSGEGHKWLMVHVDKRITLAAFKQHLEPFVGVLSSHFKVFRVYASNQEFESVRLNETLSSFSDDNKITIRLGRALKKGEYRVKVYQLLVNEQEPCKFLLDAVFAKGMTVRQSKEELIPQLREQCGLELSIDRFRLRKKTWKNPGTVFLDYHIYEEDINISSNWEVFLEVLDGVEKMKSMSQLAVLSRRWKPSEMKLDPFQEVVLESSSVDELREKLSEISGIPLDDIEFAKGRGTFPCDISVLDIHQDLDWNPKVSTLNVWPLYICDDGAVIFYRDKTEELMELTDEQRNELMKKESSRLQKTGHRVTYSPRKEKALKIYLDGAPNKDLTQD
Summary of the method: as §1

USP48 = target: T3, USP48 (UniProt Q86UV5)
T3 sequence (whole entry): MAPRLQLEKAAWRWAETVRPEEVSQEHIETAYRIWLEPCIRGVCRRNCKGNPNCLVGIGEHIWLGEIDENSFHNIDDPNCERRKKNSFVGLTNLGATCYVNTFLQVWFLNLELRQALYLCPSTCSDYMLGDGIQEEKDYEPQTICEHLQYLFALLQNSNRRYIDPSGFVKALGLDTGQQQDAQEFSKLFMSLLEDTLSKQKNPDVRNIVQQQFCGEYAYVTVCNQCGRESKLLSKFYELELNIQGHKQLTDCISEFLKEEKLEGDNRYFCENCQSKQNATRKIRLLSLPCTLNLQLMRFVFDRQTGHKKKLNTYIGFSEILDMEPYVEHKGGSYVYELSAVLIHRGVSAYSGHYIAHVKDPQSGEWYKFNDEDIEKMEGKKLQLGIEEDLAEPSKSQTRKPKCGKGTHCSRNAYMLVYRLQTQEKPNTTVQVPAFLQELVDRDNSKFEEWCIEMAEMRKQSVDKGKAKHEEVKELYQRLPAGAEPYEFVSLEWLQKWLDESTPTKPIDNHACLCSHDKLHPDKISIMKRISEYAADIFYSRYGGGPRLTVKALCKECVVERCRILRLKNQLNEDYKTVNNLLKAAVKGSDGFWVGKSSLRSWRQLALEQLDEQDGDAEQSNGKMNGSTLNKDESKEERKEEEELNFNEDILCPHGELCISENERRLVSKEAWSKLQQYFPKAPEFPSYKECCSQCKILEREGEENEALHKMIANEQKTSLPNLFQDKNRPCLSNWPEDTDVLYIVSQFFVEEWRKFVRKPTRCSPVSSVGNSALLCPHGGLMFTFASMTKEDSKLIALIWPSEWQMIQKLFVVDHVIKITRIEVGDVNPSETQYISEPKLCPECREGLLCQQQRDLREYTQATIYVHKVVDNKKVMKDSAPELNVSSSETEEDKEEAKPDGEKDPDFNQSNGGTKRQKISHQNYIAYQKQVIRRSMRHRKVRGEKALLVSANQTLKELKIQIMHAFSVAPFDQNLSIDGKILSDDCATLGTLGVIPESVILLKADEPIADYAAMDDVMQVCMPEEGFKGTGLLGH
Summary of the method: as §1

USP5 = target: T4, USP5 (UniProt P45974)
T4 sequence (whole entry): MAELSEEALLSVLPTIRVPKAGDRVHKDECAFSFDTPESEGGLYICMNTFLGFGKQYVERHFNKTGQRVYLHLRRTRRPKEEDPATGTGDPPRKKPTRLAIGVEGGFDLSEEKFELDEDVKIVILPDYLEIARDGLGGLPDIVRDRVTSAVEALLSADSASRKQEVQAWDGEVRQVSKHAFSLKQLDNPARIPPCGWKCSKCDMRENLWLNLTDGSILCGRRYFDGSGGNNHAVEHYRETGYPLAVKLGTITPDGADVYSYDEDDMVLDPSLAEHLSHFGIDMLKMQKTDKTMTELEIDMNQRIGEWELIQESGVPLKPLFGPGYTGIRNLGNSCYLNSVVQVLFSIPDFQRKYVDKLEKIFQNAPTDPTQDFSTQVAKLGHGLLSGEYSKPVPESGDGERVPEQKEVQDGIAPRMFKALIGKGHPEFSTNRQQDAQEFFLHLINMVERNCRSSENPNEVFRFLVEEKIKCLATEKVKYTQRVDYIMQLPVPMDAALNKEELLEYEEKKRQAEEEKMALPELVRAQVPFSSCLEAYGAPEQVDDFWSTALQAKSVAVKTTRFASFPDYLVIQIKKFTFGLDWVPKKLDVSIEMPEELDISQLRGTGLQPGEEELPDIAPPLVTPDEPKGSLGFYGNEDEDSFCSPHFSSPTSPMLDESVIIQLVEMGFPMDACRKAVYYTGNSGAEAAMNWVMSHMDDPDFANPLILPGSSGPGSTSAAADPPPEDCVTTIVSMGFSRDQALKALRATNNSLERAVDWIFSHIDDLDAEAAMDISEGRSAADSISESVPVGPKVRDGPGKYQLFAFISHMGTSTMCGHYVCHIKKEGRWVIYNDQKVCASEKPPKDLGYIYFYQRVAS
Summary of the method: as §1

USP54 = USP54 (UniProt Q70EL1)
Summary of the method: as §1

USP7 = USP7 (UniProt Q93009)
Summary of the method: as §1

USP8 = target: T5, USP8 (UniProt P40818)
T5 sequence (whole entry): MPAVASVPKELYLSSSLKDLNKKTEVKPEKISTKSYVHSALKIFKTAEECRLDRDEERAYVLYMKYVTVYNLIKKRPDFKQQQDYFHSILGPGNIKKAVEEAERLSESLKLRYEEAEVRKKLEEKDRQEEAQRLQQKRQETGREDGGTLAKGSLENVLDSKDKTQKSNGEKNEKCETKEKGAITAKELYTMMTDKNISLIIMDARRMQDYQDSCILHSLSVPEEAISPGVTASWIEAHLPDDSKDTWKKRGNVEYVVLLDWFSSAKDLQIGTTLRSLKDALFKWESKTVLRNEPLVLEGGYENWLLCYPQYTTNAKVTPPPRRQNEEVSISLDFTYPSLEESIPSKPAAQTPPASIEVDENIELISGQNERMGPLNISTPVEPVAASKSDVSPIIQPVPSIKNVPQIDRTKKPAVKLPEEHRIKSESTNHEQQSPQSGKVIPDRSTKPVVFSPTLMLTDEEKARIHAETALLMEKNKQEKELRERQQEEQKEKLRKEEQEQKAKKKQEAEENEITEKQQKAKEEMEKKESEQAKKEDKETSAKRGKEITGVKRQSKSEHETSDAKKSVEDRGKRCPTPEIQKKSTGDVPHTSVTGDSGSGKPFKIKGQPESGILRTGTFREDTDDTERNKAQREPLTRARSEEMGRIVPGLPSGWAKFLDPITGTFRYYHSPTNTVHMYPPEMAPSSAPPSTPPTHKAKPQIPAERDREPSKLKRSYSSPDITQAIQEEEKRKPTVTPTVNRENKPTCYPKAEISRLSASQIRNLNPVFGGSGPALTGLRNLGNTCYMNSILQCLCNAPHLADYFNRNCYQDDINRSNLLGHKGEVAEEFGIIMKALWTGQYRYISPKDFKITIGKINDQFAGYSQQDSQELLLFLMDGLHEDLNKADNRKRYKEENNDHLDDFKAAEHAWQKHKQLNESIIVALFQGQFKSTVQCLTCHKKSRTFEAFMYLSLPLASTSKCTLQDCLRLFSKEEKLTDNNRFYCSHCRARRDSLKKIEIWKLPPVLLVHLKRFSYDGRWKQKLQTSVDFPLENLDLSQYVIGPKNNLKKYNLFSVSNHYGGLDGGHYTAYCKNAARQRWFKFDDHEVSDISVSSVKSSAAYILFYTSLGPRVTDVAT
Summary of the method: as §1

USP9X = USP9X (UniProt Q93008)
Summary of the method: as §1

UniProt O00487 = target: UniProt O00487
Summary of the method: as §1

Measured: log2 ratio of Biotin-Ahx-Ub-VS probe labelling

Chain of USP7 (Q93009 whole entry, looked up): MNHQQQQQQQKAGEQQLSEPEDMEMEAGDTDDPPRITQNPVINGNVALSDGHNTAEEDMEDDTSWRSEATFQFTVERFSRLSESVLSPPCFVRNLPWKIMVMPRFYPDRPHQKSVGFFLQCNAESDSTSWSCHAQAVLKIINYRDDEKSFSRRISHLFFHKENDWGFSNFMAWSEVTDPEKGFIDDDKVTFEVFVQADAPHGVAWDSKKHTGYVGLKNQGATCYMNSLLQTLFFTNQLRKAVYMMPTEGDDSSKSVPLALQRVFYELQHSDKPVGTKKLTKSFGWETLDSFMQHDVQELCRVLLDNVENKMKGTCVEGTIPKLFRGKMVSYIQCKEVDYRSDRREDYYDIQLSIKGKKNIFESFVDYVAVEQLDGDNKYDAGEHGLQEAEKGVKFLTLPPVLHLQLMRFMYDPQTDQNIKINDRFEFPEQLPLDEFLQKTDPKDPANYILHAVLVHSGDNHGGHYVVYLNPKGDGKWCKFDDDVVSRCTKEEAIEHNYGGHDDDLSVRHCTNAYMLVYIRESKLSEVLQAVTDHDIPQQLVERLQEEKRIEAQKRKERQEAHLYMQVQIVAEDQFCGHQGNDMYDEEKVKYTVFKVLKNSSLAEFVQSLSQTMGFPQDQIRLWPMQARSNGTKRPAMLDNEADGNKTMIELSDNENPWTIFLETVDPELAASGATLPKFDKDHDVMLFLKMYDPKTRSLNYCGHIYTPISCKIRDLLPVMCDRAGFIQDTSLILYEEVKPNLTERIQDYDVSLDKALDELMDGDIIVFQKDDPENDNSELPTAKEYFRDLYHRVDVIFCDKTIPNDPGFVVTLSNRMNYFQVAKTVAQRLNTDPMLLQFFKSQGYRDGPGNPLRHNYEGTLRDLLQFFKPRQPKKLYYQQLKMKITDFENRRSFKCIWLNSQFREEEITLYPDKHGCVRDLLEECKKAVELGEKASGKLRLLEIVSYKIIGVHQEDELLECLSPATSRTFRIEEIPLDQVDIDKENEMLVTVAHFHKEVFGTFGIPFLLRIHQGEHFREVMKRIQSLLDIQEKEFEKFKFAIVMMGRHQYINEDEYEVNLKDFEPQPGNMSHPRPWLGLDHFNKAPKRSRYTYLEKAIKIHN
Chain of USP46 (P62068 whole entry): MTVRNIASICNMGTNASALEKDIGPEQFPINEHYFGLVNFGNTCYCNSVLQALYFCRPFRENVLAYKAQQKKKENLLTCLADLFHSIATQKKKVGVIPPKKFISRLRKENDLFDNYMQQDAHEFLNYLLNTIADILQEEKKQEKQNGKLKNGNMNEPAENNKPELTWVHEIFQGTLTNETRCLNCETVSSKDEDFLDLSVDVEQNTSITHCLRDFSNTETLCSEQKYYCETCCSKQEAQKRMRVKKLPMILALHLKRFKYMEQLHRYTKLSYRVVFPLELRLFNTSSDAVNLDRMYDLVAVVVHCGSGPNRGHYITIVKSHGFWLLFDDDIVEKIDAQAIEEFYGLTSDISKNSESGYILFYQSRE
Chain of USP9X (Q93008 whole entry): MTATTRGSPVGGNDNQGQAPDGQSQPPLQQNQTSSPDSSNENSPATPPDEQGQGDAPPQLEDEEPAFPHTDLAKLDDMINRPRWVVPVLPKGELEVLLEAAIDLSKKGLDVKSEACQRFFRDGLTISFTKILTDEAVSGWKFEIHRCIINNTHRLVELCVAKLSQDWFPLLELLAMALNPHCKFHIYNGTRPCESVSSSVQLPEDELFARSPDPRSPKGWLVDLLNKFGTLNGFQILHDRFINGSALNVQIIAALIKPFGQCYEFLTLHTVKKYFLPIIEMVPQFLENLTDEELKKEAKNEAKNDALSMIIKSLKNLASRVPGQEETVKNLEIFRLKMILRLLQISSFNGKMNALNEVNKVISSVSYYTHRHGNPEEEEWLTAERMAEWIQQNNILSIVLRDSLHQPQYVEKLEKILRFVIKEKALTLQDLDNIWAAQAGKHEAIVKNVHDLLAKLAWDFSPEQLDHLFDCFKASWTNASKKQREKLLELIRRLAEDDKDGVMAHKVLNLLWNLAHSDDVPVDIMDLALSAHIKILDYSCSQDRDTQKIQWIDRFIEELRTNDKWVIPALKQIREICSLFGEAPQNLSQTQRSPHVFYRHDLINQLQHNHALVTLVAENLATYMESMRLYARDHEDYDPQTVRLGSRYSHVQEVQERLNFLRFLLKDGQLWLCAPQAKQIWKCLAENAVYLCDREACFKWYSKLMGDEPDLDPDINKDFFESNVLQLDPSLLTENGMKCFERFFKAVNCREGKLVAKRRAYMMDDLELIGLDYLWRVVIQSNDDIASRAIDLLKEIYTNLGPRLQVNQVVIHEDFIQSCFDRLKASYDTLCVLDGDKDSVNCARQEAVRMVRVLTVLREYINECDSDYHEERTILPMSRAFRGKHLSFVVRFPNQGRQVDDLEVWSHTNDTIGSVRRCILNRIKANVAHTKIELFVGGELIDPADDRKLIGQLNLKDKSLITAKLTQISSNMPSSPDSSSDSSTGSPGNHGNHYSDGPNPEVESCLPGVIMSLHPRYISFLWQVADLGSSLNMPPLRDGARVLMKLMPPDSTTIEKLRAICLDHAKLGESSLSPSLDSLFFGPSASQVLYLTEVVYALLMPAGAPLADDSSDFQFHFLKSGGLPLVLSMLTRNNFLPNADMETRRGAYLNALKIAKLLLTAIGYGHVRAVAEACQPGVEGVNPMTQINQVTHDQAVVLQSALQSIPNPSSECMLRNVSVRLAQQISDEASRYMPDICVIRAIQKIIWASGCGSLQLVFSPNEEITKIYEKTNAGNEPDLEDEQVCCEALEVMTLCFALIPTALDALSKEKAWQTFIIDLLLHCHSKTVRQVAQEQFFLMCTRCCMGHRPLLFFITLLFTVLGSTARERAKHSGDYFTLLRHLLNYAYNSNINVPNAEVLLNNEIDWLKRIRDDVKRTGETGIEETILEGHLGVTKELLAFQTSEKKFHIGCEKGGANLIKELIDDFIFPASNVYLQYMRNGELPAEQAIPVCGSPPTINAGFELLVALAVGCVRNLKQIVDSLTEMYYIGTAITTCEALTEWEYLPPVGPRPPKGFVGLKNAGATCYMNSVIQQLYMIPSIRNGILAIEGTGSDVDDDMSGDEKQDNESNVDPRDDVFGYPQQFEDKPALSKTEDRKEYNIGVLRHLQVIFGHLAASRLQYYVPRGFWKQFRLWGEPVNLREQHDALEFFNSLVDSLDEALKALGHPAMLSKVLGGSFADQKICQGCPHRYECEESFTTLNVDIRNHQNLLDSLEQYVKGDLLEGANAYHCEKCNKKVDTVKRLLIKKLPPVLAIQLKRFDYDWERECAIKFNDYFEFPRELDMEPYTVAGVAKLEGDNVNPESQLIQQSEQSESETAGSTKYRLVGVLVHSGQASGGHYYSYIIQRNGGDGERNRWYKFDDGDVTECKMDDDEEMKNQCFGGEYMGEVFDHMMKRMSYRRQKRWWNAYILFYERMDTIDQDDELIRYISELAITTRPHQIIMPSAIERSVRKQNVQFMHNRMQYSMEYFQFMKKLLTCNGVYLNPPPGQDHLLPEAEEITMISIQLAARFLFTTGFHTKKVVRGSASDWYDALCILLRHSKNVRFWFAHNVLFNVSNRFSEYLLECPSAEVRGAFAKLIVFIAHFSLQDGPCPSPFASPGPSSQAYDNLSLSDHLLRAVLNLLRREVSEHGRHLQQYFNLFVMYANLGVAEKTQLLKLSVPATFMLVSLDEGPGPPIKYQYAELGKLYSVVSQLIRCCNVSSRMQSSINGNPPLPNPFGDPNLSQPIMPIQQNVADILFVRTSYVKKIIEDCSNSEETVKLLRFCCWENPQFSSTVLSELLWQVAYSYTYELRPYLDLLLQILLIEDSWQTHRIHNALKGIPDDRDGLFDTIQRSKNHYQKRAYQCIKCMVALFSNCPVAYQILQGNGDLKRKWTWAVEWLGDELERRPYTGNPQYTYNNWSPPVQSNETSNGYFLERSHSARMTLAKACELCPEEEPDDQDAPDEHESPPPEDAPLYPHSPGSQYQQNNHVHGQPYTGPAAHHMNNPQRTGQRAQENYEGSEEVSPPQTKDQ
Chain of UniProt O00487 (O00487 whole entry): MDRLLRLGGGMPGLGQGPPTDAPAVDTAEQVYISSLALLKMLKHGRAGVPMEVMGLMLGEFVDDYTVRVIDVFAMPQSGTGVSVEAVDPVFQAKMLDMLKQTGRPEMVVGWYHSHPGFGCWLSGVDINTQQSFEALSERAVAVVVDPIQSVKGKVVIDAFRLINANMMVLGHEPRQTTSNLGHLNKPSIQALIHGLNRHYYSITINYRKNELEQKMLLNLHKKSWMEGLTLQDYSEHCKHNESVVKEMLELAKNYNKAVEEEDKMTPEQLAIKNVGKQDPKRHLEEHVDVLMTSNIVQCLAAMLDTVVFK

CS(=O)(=O)N1CCCN(C(=O)CCl)CC1
inactive: USP42 -0.107 | USP46 0.169 | USP47 -0.733 | USP48 -0.507 | USP5 -0.0151 | USP54 0.239 | USP7 -0.301 | USP8 -0.323 | USP9X -0.177 | UniProt O00487 0.0126
